Experimental findings from PubChem BioAssay are described below.

The source made the active and inactive calls.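 The calls were made as follows, unless noted: active = viability at or under a set limit in both replicates, limit being median viability minus 3 SD (cut at about 48% in these data, passing the limit was not always enough); inconclusive = at or under the limit in just one replicate; inactive = at or above the limit in both replicates.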

The nature of experiment [1]: Her2 expression decrease, cell viability multiplex – SKBR3 breast tumor cells, AlphaScreen, ATP viability, primary screen (AID 461;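 active = Her2 level under about 52% in both replicate screens, with viability over 70% of control, limit read from the data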;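 as to Her2 level: lower value means less Her2 protein in the cells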;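 as to viability: percent of carrier control wells set as 100% viability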). The settings on record: SKBR3 Her2 protein level, 18-24 h, measured here: SKBR3 viability, ATP luminescence, at 10 µM.
Experiment [2] concerns the target Receptor tyrosine-protein kinase erbB-2 (Homo sapiens) (UniProt P04626). The experiment is described as above. To be noted: 18-24 h, at 10 µM, stronger effect = lower value.
Experiment [3] in a line: reduced viability of SK-BR-3 breast cancer cells – cell-based, 24 h, human, pilot screen (AID 572;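 active = viability at or below 10% of carrier control in both of two separate runs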;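 also: compound exposure lasted between 18 and 24 h rather than exactly 24 h; 100% = carrier-treated control wells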). The settings on record: SK-BR-3 viability, CellTiter-Glo luminescence, at 10 µM, stronger effect = lower value. A general note: In ATP-based viability assays light output follows the ATP content of the culture.
Experiment [4] can be described thus: H69AR cell proliferation blockers – human, duplicate replicates, primary screen (AID 580).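 Also: 100% = mean luminescence of untreated wells and 0% = no signal.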 The settings on record: H69AR lung tumor cells viability, ATP luminescence, 72 h; at 10 µM; stronger effect = lower value.
A short description of experiment [5]: MRP1 drug-resistance reversers in H69AR cells – cell-based, doxorubicin co-treatment, pilot screen (AID 601;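 active = viability loss from added drug above about 55%, and viability with drug at most 40%, in both replicates, limit read from the data, passing the limit was not always enough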). To be noted: CellTiter-Glo, 72 h, at 10 µM; for differential viability (reversal): stronger effect = higher value.
Experiment [6] is described as follows: yeast transport mutant growth inhibition pilot in 384-well plates, post-Golgi transport modulator project (AID 636; in the data active = inhibition above about 31%). The settings on record: absorbance 615 nm, about 18 h, stronger effect = higher value.
Experiment [7] is described as follows: growth suppression of yeast trafficking mutant, preliminary HTS, modulators of trafficking downstream of Golgi apparatus project, 1536-format plate, OD 615 nm (AID 637; in the data active = inhibition above about 30%). To be noted: yeast transport mutant growth, absorbance 615 nm, 18 h; stronger effect = higher value.
Where [8] appears, read: H69AR cells + 2 uM doxorubicin, measured here: viability with 2 uM doxorubicin, stronger effect = lower value.
[9] abbreviates: H69AR cells, compound alone cytotoxicity.

Chain of Receptor tyrosine-protein kinase erbB-2 (Homo sapiens) (P04626 whole entry, looked up): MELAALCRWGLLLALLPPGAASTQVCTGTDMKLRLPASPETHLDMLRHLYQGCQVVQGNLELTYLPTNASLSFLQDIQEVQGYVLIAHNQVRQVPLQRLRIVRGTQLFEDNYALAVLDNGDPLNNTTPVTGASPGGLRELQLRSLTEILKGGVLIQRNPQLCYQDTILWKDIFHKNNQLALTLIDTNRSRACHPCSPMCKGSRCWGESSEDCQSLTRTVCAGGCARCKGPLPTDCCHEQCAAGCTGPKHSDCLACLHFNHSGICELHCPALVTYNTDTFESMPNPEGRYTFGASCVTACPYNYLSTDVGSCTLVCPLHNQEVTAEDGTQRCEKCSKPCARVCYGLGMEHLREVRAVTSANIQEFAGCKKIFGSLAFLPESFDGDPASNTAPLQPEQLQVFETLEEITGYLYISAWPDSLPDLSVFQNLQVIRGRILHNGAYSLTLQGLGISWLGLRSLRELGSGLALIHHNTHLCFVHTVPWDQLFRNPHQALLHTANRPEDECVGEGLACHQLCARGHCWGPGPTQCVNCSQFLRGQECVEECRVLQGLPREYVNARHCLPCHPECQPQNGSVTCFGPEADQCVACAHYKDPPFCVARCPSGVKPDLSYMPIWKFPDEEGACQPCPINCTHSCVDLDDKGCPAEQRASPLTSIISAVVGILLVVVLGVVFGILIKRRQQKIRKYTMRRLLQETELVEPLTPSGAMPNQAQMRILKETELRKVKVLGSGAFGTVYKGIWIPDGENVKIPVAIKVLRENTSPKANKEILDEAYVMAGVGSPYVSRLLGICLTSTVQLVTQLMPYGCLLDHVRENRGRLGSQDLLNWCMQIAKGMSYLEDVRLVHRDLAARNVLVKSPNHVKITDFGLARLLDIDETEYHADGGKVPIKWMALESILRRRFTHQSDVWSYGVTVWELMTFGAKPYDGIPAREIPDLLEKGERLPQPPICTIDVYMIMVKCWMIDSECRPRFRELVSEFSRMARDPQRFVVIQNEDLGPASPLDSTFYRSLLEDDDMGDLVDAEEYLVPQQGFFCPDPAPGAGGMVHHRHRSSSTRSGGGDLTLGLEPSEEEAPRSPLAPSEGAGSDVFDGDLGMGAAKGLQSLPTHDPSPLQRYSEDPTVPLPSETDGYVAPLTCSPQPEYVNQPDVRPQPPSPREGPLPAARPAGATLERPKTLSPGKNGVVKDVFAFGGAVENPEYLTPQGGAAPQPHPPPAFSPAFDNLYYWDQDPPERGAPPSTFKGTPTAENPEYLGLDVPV

A word on the viability: it is a read-out of living cells in per cent, often relative to untreated cells. One may read the inhibition as the change of the read-out against control, counted positive when it falls. Turning to `CCOC(=O)C1=C(N)c2ccccc2CC1C(C)C` (stereo not drawn), the viability was 85.5% in experiment [1]; 85.5% (inactive) in experiment [3]; 72% (inactive) in experiment [4]; 76.1% in experiment [5] (setting [8]); 72% in experiment [5] (setting [9]). Further, the Her2 level in experiment [2] is 78% (inactive). Moreover, the differential viability (reversal) in experiment [5] (H69AR cells + 2 uM doxorubicin) is -4.15% (inactive). Also, the inhibition in experiment [6] is -5.34% (inactive); in experiment [7], -1.9% (inactive).
With `Oc1c(Cl)cc(Cl)c2c1NCCC2`, the viability in experiment [1] is 71.5%; in experiment [3], 71.5% (inactive); in experiment [4], 68.8% (inactive); in experiment [5] (setting [8]), 80.7%; in experiment [5] (setting [9]), 68.8%. Also, in experiment [2], the Her2 level was 65% (inactive). For the same molecule, in experiment [5] (H69AR cells + 2 uM doxorubicin), the differential viability (reversal) is -11.9% (inactive). For the same molecule, the inhibition in experiment [6] is -2.63% (inactive); in experiment [7], -2.7% (inactive).
Regarding `Clc1ccc(Cl)c(-c2nn3c(COc4ccccc4)nnc3s2)c1`, the viability is 96% in experiment [1]; 96% (inactive) in experiment [3]; 72.9% (inactive) in experiment [4]; 71.9% in experiment [5] (setting [8]); 72.9% in experiment [5] (setting [9]). Besides, the Her2 level in experiment [2] is 69% (inactive). Further, the differential viability (reversal) in experiment [5] (H69AR cells + 2 uM doxorubicin) is 1.02% (inactive). The inhibition in experiment [6] is -5.07% (inactive); in experiment [7], 5.32% (inactive).
`c1ccc(CN2CCN(c3ncnc4c3[nH]c3ccccc34)CC2)cc1`: the viability in experiment [1] was 121%; in experiment [3] it was 121% (inactive); in experiment [4] it was 60.6% (inactive); in experiment [5] (setting [8]), 83.2%; in experiment [5] (setting [9]), 60.6%. The Her2 level in experiment [2] is 47% (active). In addition, the differential viability (reversal) in experiment [5] (H69AR cells + 2 uM doxorubicin) was -22.6% (inactive). Further, the inhibition in experiment [6] was -6% (inactive); in experiment [7] it was 2.1% (inactive).
For the molecule `COc1ccc(CNc2oc(COc3ccccc3Cl)nc2C#N)cc1`, the viability in experiment [1] is 84%; in experiment [3] it was 84% (inactive); in experiment [4], 87.3% (inactive); in experiment [5] (setting [8]), 92.1%; in experiment [5] (setting [9]) it was 87.3%. In addition, the Her2 level in experiment [2] was 68.5% (inactive). The differential viability (reversal) in experiment [5] (H69AR cells + 2 uM doxorubicin) is -4.78% (inactive). In addition, the inhibition in experiment [6] was 0.26% (inactive); in experiment [7] it was 14.1% (inactive).
As for `COc1ccccc1NC(=O)NCCCN1CCN(c2cccc(Cl)c2)CC1`, the viability in experiment [1] was 77%; in experiment [3], 77% (inactive); in experiment [4], 72.6% (inactive); in experiment [5] (setting [8]), 86.8%; in experiment [5] (setting [9]) it was 72.6%. The Her2 level in experiment [2] was 70.5% (inactive). Also, the differential viability (reversal) in experiment [5] (H69AR cells + 2 uM doxorubicin) is -14.3% (inactive). For the same molecule, the inhibition in experiment [6] is 4.4% (inactive); in experiment [7], -7.7% (inactive).
On to `Cc1ccc(C(=O)/C=C/Nc2cccc(O)c2)cc1`, for which the viability in experiment [1] is 111%; in experiment [3], 111% (inactive); in experiment [4], 85.1% (inactive); in experiment [5] (setting [8]), 82.1%; in experiment [5] (setting [9]) it was 85.1%. The Her2 level in experiment [2] was 76% (inactive). Besides, the differential viability (reversal) in experiment [5] (H69AR cells + 2 uM doxorubicin) was 3.02% (inactive). The inhibition in experiment [6] was -7.03% (inactive); in experiment [7] it was -1.83% (inactive).
`Cc1cc(O)c(-c2cc(C(=O)Nc3ccc(S(=O)(=O)N4CCOCC4)cc3)[nH]n2)cc1C`: the viability is 120% in experiment [1]; 120% (inactive) in experiment [3]; 37.6% (active) in experiment [4]; 59.2% in experiment [5] (setting [8]); 37.6% in experiment [5] (setting [9]). Further, the Her2 level in experiment [2] is 41% (active). For the same molecule, the differential viability (reversal) in experiment [5] (H69AR cells + 2 uM doxorubicin) was -21.6% (inactive). Moreover, the inhibition in experiment [6] was -5.14% (inactive); in experiment [7], -5.08% (inactive).
As to `COc1cccc(-c2cc3nc4c(c(N5CCC6(CC5)OCCO6)n3n2)CCCC4)c1`, the viability in experiment [1] was 124%; in experiment [3], 124% (inactive); in experiment [4], 58.5% (inactive); in experiment [5] (setting [8]), 61.9%; in experiment [5] (setting [9]), 58.5%. Besides, in experiment [2], the Her2 level is 67.5% (inactive). Besides, the differential viability (reversal) in experiment [5] (H69AR cells + 2 uM doxorubicin) was -3.45% (inactive). For the same molecule, the inhibition in experiment [6] was 35.3% (active); in experiment [7], 21.6% (inactive).
Turning to `CCc1ccc2oc(-c3cc(N)ccc3Cl)nc2c1`, the viability in experiment [1] was 102%; in experiment [3], 102% (inactive); in experiment [4], 77.2% (inactive); in experiment [5] (setting [8]) it was 89.4%; in experiment [5] (setting [9]) it was 77.2%. Besides, in experiment [2], the Her2 level was 87.5% (inactive). Also, the differential viability (reversal) in experiment [5] (H69AR cells + 2 uM doxorubicin) was -12.2% (inactive). In addition, the inhibition was -0.54% (inactive) in experiment [6] and -4% (inactive) in experiment [7].
For `COc1ccc(Cn2nnnc2C(c2cccnc2)N2CCN(c3ccc(O)cc3)CC2)cc1` (stereo not drawn), the viability was 99.5% in experiment [1]; 99.5% (inactive) in experiment [3]; 82.5% (inactive) in experiment [4]; 93.2% in experiment [5] (setting [8]); 82.5% in experiment [5] (setting [9]). Also, the Her2 level in experiment [2] is 89.5% (inactive). Besides, the differential viability (reversal) in experiment [5] (H69AR cells + 2 uM doxorubicin) is -10.7% (inactive). Besides, the figures for the inhibition in experiment [6] and in experiment [7] were -6.4% (inactive) and 4.19% (inactive), respectively.
`CCOC(=O)c1ccccc1NC(=O)c1c(O)c2ccccc2n(CC)c1=O`: the viability is 89% in experiment [1]; 89% (inactive) in experiment [3]; 71.3% (inactive) in experiment [4]; 82.3% in experiment [5] (setting [8]); 71.3% in experiment [5] (setting [9]). Further, the Her2 level in experiment [2] is 90% (inactive). The differential viability (reversal) in experiment [5] (H69AR cells + 2 uM doxorubicin) is -11.1% (inactive). Also, the inhibition in experiment [6] is -6.85% (inactive); in experiment [7], 0.16% (inactive).
Consider `COc1cc2nc(SCC(=O)NC3CC3)n(CCC3=CCCCC3)c(=O)c2cc1OC`, for which the viability is 102% in experiment [1]; 102% (inactive) in experiment [3]; 74.5% (inactive) in experiment [4]; 65.1% in experiment [5] (setting [8]); 74.5% in experiment [5] (setting [9]). The Her2 level in experiment [2] is 107% (inactive). Moreover, the differential viability (reversal) in experiment [5] (H69AR cells + 2 uM doxorubicin) was 9.46% (inactive). Also, the inhibition in experiment [6] was -2.11% (inactive); in experiment [7], -4.33% (inactive).
As to `CCOC(=O)c1ccc(N=Cc2nc(-c3ccccc3)oc2OC(C)=O)cc1`, the viability in experiment [1] was 106%; in experiment [3], 106% (inactive); in experiment [4], 17.9% (active); in experiment [5] (setting [8]), 23.2%; in experiment [5] (setting [9]), 17.9%. Moreover, in experiment [2], the Her2 level is 75.5% (inactive). In addition, the differential viability (reversal) in experiment [5] (H69AR cells + 2 uM doxorubicin) was -5.29% (inactive). Further, the inhibition was -4.47% (inactive) in experiment [6] and -2.38% (inactive) in experiment [7].
`CC(C)Cn1c(N)c(C(=O)NCc2cccs2)c2nc3ccccc3nc21`: the viability in experiment [1] was 77%; in experiment [3] it was 77% (inactive); in experiment [4] it was 12% (active); in experiment [5] (setting [8]), 17.1%; in experiment [5] (setting [9]), 12%. Also, the Her2 level in experiment [2] is 101% (inactive). For the same molecule, the differential viability (reversal) in experiment [5] (H69AR cells + 2 uM doxorubicin) was -5.04% (inactive). In addition, the inhibition in experiment [6] was 24.3% (inactive); in experiment [7] it was 12.1% (inactive).
For the molecule `COc1ccccc1NC(=O)Cn1nnc(-c2ccccc2NC(=O)c2ccco2)n1`, the viability was 91.5% in experiment [1]; 91.5% (inactive) in experiment [3]; 6.73% (active) in experiment [4]; 10.9% in experiment [5] (setting [8]); 6.73% in experiment [5] (setting [9]). In experiment [2], the Her2 level is 72.5% (inactive). Moreover, the differential viability (reversal) in experiment [5] (H69AR cells + 2 uM doxorubicin) is -4.18% (inactive). Further, the inhibition was -5.41% (inactive) in experiment [6] and 0.66% (inactive) in experiment [7].
Turning to `CCOc1ccc2nc(NC(=O)CSc3nc4ccccc4c(=O)n3Cc3ccco3)sc2c1`, the viability in experiment [1] was 82.5%; in experiment [3] it was 82.5% (inactive); in experiment [4], 45.2% (active); in experiment [5] (setting [8]) it was 45.4%; in experiment [5] (setting [9]) it was 45.2%. In addition, the Her2 level in experiment [2] is 84% (inactive). In addition, the differential viability (reversal) in experiment [5] (H69AR cells + 2 uM doxorubicin) was -0.105% (inactive). In addition, the inhibition in experiment [6] was -5.95% (inactive); in experiment [7], -1.97% (inactive).
